# Compound activity (PubChem)
# Shown are actives, neighbours in structure and some others; about 15% of the full set was active somewhere.
# RORg inh: inhibitors of mouse ROR gamma transcriptional activity. P51450. Drosophila S2 Gal4-RORgamma UAS-luciferase reporter, 20 h. Potency, µM (highest dose often 53.6 µM), for inactives: at the top dose activity change, negative = inhibition, most hits filed as inhibitors. 5.4% of 310,000 active; also: nearly all actives have a fitted effect of over 60% in size
# Target sequence (P51450 whole entry, looked up, the tested form may be a part): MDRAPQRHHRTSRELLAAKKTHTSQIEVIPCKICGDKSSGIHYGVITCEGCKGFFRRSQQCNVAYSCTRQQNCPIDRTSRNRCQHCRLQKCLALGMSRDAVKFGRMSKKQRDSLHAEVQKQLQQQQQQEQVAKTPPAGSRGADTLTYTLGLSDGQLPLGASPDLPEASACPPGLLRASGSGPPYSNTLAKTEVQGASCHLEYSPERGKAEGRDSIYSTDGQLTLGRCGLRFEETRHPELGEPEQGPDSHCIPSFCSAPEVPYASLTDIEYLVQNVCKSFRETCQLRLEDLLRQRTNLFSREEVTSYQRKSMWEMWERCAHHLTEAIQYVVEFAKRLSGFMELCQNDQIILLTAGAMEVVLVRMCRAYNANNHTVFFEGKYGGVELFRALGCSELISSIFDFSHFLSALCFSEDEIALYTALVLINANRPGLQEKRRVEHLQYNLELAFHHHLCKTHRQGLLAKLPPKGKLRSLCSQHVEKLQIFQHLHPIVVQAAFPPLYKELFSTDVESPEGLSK
#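 Stable Schneider cell line, Gal4 DNA-binding domain fused to ROR gamma, UAS-luciferase. Cmpd 1 hr RT → CuSO4 700 uM final → 20 hr RT → luciferase reagent 10 min → luminescence.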
# ALOX12 inh: inhibitors of human 12S-lipoxygenase ALOX12. P18054. purified 12hLO, xylenol orange hydroperoxide absorbance. Potency, µM (highest dose often 108 µM), for the others: at the highest dose activity change, negative = inhibition, hits mostly inhibitors. 1.1% of 580,000 active. AID 1671190
#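 Purified human 12hLO at 150 nM in 25 mM Hepes, 0.01% Triton X-100, pH 7.0, preincubated 15 min at room temperature with compound. Reaction started with 40 uM arachidonic acid, 30 min at room temperature. Hydroperoxide measured by Fe-xylenol orange, 573/405 nm absorbance ratio.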
# Gal4-VP16 FLuc: inhibits Gal4-VP16 luciferase reporter, ROR gamma counter-screen. Drosophila S2 Gal4-VP16 UAS-luciferase, luminescence, 20 h. Potency, µM (titrated, usually from 53.6 µM), for inactives: at the top dose activity, negative = inhibition, most hits filed as inhibitors. 3.5% of 310,000 active;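 also: Gal4-VP16 expression switched on by copper sulfate through the metallothionein promoter; nearly all actives have a fitted effect of over 50% in size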
# DT40 TDP1 CPT: DT40-hTDP1 cell growth loss with CPT. chicken DT40 Tdp1-/-;hTDP1 cells + 20 nM CPT, ATP luminescence, 48 h. Potency, µM (top dose mostly 46.2 µM), for the others: at the top dose activity change, negative = growth inhibition, most hits filed as inhibitors. 12% of 420,000 active. AID 686979; also: nearly all actives have a fitted effect of over 55% in size
#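 Chicken DT40 Tdp1-/- cells complemented with human TDP1, 400 cells/well, exposed to compounds plus 20 nM camptothecin for at least 48 h at 37 C; viability read as ATP content by CellTiter-Glo luminescence.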
# TDP1 cell noCPT: qHTS for Inhibitors of human tyrosyl-DNA phosphodiesterase 1 (TDP1): qHTS in cells in absence of CPT | 15% of 420,000 active | AID 686978, 2013 | DT40 Tdp1-/- hTDP1 cells, no CPT, ATP luminescence, 48 h | Potency, µM (titrated, usually from 46.2 µM), without a hit: at the highest dose activity change, negative = growth inhibition, most hits filed as inhibitors; also: nearly all actives have a fitted effect of over 55% in size
#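 Chicken DT40 Tdp1-/- cells complemented with human TDP1, screened without camptothecin (DMSO vehicle only), 400 cells/well. Compounds pin-transferred, cells incubated at 37 °C for at least 48 hr. Growth read as ATP-dependent luminescence (CellTiter-Glo, 30 min at RT).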
# ELG1 repair inh: blocks ELG1-dependent DNA repair in HEK293T cells; HEK293T ELG1-luciferase reporter, luminescence, 16 h; DNA damage induced by 5-fluorouridine; Potency, µM (series often up to 46.1 µM), without a hit: top-dose activity change, negative = inhibition, actives largely listed as inhibitors; 2.3% of 330,000 active; AID 504467; also: nearly all actives have a fitted effect of over 55% in size
#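 In this reporter screen, reduction of luminescence relative to DMSO vehicle indicated activity. Compounds and 5-fluorouridine were added together to 2,000 cells per well, incubated for 16 hr at 37 °C, then developed with ONE-Glo.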
# * hit, by the source's call; ? = inconclusive; . = no result shown; [ ] = another dose, or the depositor's remark. Calls follow the shape of the dose curve; as a rule, active = well fitted curve in the direction sought with a large enough effect; inconclusive = small, poorly fitted or top-dose-only effect, or another doubt; inactive = no such curve, though single readings can be large; an effect the other way counts as inactive or inconclusive. % is scaled to controls: 0 for no effect and ±100 for the full control effect; potency is read from the fitted curve at half-maximal effect.
SMILES,RORg inh,ALOX12 inh,Gal4-VP16 FLuc,DT40 TDP1 CPT,TDP1 cell noCPT,ELG1 repair inh
COc1cccc(Nc2n[nH]c(=S)s2)c1,?,44.7µM*,-20.2%,-15.5%,-0.6%,?
CCCCC(CC)C(=O)Nc1ccc(F)c(F)c1 (configuration not stated),.,6.7%,.,.,.,.
COc1cccc2cc(-c3nnc(Nc4ccccc4C)s3)c(=O)oc12,.,8.3%,.,?,8.2µM*,.
C=C1CCN([C@@H](CC(C)C)C(=O)NCc2ccc(Cl)c(Cl)c2)S(=O)(=O)c2ccccc21,.,-9.8%,.,?,16.4µM*,.
CC(C)n1c(SCC(=O)N2CCOCC2)nc2c1c(=O)n(C)c(=O)n2C,.,9.9%,.,.,.,.
COc1cc(CNC2CCCC2)cc(Cl)c1OCc1ccccc1F,-33.9%,-28.8%,-11.6%,16.4µM*,13µM*,0.0%
CC1(C)C(c2ccccc2)=[N+]([O-])C(c2ccccc2Cl)N1O (configuration not stated),.,-25.9%,.,.,.,.
CCCN1Cc2cccc(C(=O)NC(CC(=O)OCC)c3ccc(OC(C)C)cc3)c2C1=O (configuration not stated),33.5%,-3.8%,-0.1%,?,20.6µM*,?
CCOC(=O)c1c(C)[nH]c(C)c1S(=O)(=O)N1CCC(C(=O)N2CCN(c3cccc(C)c3)C(C)C2)CC1 (configuration not stated),.,-23.6%,.,23.1µM*,?,.
CCc1ccc(Nc2cc(C(=O)NCCCN(C)c3ccccc3)c3ccccc3n2)cc1,.,-16.9%,.,?,13µM*,.
Cc1ccccc1NC(=O)COC(=O)CCc1nc2ccccc2s1,.,2.2%,.,.,.,.
CCN1C(=O)[C@H]2[C@@H](c3ccc(-c4ccc(F)cc4)c(OC)c3)N[C@@](C)(C(=O)OC)[C@H]2C1=O,.,11.2µM*,.,13µM*,?,5.4%
Cc1noc2c(NCc3cccnc3)cc(-c3cccc(C(F)(F)F)c3)nc12,.,1.3%[176 µM],.,.,.,.
Cc1ccc(C(=O)Nc2nnc(-c3ccncc3)o2)cc1,-0.3%,1.0%,5.3%,?,?,18.7%
CNC(=O)c1cc(S(=O)(=O)NC2CCCCCC2)ccc1C,.,0.0%,.,?,-0.9%,-1.6%
CCOC(=O)N1CCc2c(sc3c2c(=O)n(-c2ccccc2C(F)(F)F)c(=O)n3Cc2ccccc2C)C1,.,-8.4%,.,18.4µM*,?,.
O=C(Nc1ccc2c(c1)OCO2)c1ccc2c(c1)OCO2,?,-0.3%,?,?,?,?
Cc1cc(C(=O)CCl)c(C)n1-c1cccc([N+](=O)[O-])c1,8.91µM*,?,?,1.46µM*,2.31µM*,3.6%
Cc1ccc(-c2nnc(C3CN(C(=O)c4ccccc4C)CC34CCOCC4)o2)cc1 (configuration not stated),.,39.1%,.,.,.,.
O=C(Nc1ccc(S(=O)(=O)N2CCOCC2)cc1)c1ccc(Cl)c([N+](=O)[O-])c1,.,21.1%,.,13µM*,13µM*,.
Cc1ccccc1Cn1cnc2ccccc2c1=O,-13.3%,-13.3%,5.1%,21.1%,-12.8%,-0.8%
CC1CCCN(C(=O)c2nn(C)c3c2CS(=O)(=O)c2ccccc2-3)C1 (configuration not stated),-0.5%,-18.6%,-0.6%,-7.7%,24.0%,-4.8%
Cc1ccc(S(=O)Cc2ccc(C(=O)NC3CCCCCC3)o2)cc1 (configuration not stated),.,-2.4%,.,?,16.4µM*,.
Cc1cc(N=Cc2c(O)n(-c3ccc4c(c3)OCO4)c(=O)c3ccccc23)ccn1,?,7.6%,?,18.4µM*,18.4µM*,?
COc1ccc(NC(=O)CSc2nc3c(=O)[nH]cnc3n2-c2ccc(C)cc2)cc1OC,.,23.5%,.,.,.,.
SMILES,RORg inh,ALOX12 inh,Gal4-VP16 FLuc,DT40 TDP1 CPT,TDP1 cell noCPT,ELG1 repair inh
CN(C(=O)c1ccccc1F)C(c1ccccc1)c1ccccc1,43.9%,-1.7%,17.8%,10.3µM*,16.4µM*,-13.3%
CC(OC(=O)C1CCC1)C(=O)c1c[nH]c2ccccc12 (configuration not stated),.,29.3%,.,.,.,.
Cc1ccc(NS(=O)(=O)c2ccc(C(=O)N3CCOCC3)cc2)cc1,.,-14.5%,.,?,?,-0.5%
C[n+]1ccc(/C=C/c2cc[n+](C)c3ccccc23)c2ccccc21,.,.,.,0.1µM*,0.0794µM*,.
Cc1c(C(=O)NCCCc2ccncc2)cnn1-c1nccc(-c2ccccc2F)n1,.,-1.0%,.,-6.6%[9.04 µM],18.4µM*,.
COc1ccc(-c2nc3c(-c4ccc(F)cc4)cnn3cc2C)cc1F,6.0%,-0.2%,0.7%,23.1µM*,14.6µM*,1.6%
CCC(C)n1c(SCC(=O)NC(=O)c2cccn2C)nc2ccccc2c1=O (configuration not stated),14.1µM*,6.1%,?,?,?,?
Cc1cccc(C)c1OCC(=O)N/N=C/c1ccc2c(c1)OCO2,-25.1%,6.7%,-22.3%,2.91µM*,3.66µM*,-3.5%
Cc1ccsc1C(=O)N1CCC(n2cc(-c3nc(-c4ccccc4)no3)nn2)CC1,.,18.8%,.,.,.,.
CCOC(=O)c1[nH]c2c(c1Cc1ccccc1)C(=O)CC(c1ccc(OC)cc1)C2 (configuration not stated),.,-10.9%,.,20.6µM*,20.6µM*,.
Cn1ccnc1C(O)c1cccc(OCc2ccccc2)c1 (configuration not stated),13.5%,14.6%,15.0%,-16.8%,-27.3%,2.1%
O=[N+]([O-])c1ccc(C=NN2CCNC2=S)o1,.,?,.,18.4µM*,20.6µM*,.
COc1cc2ccccc2cc1C(=O)Nc1cc(-c2nc3ccccc3o2)ccc1C,.,-1.9%,.,2.1%,0.3%,.
Cc1cc2nc(-c3ccc(SCC(=O)N4CCN(C(=O)c5ccco5)CC4)nc3)[nH]c2cc1C,9.0%,0.0%,-11.3%,?,?,?
COc1ccc2[nH]cc(CCNC(=O)C3CC(=O)N(c4n[nH]c5cccc(F)c45)C3)c2c1 (configuration not stated),.,1.0%,.,.,.,.
O=C1CCN(S(=O)(=O)c2ccc3c(c2)CCC3)CCCC(C(=O)NCc2ccncc2)CCN1 (configuration not stated),.,3.7%,.,.,.,.
Clc1ccc2c(c1)C(c1ccccc1)=Nc1ccc(Cl)cc1C(c1ccccc1)=N2,.,-4.8%,.,.,.,.
O=C(c1ccc(F)c(Cl)c1)N1CCN(C(=O)c2nnn3c2COC(c2ccccc2)C3)CC1 (configuration not stated),.,8.2%,.,.,.,.
Cc1nc(CC2CCN(C(=O)Cc3ccccc3)CC2)n[nH]1,.,39.9%,.,.,.,.
